Shiga inhibitor: inhibitors of Shiga toxin in Vero cells. Vero cells, Shiga toxin protein synthesis inhibition reporter. inhibition, % at 38.7 µM. 290,000 compounds, 9.2% hits. AID 2315; in the data active = inhibition mostly above about 28%, no sharp cut-off; inactive = mostly below about 43%; also: 0% is about no effect
Pf growth 96h: P. falciparum growth inhibition at 96 hour, primary screen for plastid delayed-death inhibitors | P. falciparum luciferase reporter growth, 96 h | Potency, µM (doses to about 28.7 µM), for inactives: at the highest dose activity change, negative = inhibition, most hits filed as inhibitors | 320,000 compounds, 6.9% hits; also: potency is read from the fitted curve at half-maximal effect; % is scaled to controls: 0 for no effect and ±100 for the full control effect
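Readout is luminescence from an integrated firefly luciferase in P. falciparum. Red cells, 2% hematocrit and 0.05% parasitemia final, were cultured with compound through two parasite generations (96 hours) at 37 C, 5% CO2.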
Cycloheximide cs: counter-screen for Shiga toxin inhibitors: cycloheximide protein synthesis inhibition; 300,000 compounds, 12% hits; AID 2314; max response, %; cell reporter, cycloheximide protein synthesis inhibition counterscreen; in the data active = max response mostly above about 13%, no sharp cut-off; inactive = mostly below about 14%; also: read at 38.3 µM for the half of the compounds with a filed dose; 0% is about no effect
Pf growth 48h: inhibits P. falciparum growth in the first generation, 48 h | P. falciparum luciferase growth in erythrocytes, 48 h | 310,000 compounds, 5.9% hits | Potency, µM (series often up to 28.7 µM), inactives show at the top dose activity change, negative = inhibition, actives largely listed as inhibitors; also: potency is read from the fitted curve at half-maximal effect; % is scaled to controls: 0 for no effect and ±100 for the full control effect
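Luciferase-expressing parasites in RBCs, 2% Hct / 0.1% parasitemia final; RPMI 1640 + 0.5% Albumax; 37 C, 5% CO2, one generation; luminescence read-out, lower signal = inhibition.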
Sm TGR block: S. mansoni TGR enzyme inhibition | Potency, µM (series often up to 114 µM), for the others: at the top dose activity change, negative = inhibition, actives largely listed as inhibitors | AID 485364 | Q962Y6 | purified TGR, DTNB reduction, TNB absorbance 405 nm | 360,000 compounds, 3% hits; also: potency is read from the fitted curve at half-maximal effect; % is scaled to controls: 0 for no effect and ±100 for the full control effect; nearly all actives have a fitted effect of over 60% in size
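TGR 20 nM + NADPH 100 uM (dispensed conc.), cpd preinc 15 min RT; start with NADPH (500 uM addition) then DTNB (15 mM addition). Kinetic TNB absorbance, 405 nm filter. Four-parameter Hill fit across titration.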
NS1 function inh: influenza NS1 inhibition. Potency, µM (titrated, usually from 46.1 µM), for inactives: at the top dose activity, positive = more growth. 270,000 compounds, 0.4% hits; calls by dose curve; also: potency is read from the fitted curve at half-maximal effect; actives are rising curves; nearly all actives have a fitted effect of over 50% in size
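Compounds were scored for reversing the slow growth caused by influenza A NS1 in S. cerevisiae, measured by optical density at 600 nm. Assay medium contained 2% galactose at pH 6.0; NS1-free yeast of the same strain were the positive control.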
* marks the source's active call; other numbers are inactive results; i = inactive; ? = inconclusive; / = no result given; [ ] = remark or other dose. Rows were chosen to be rich in hits. Some 21% of all compounds tested hit in one or more screens of this group. Unless noted, calls follow the shape of the dose curve; as a rule, active = well fitted curve in the direction sought with a large enough effect; inconclusive = small, poorly fitted or top-dose-only effect, or another doubt; inactive = no such curve, though single readings can be large; an effect the other way counts as inactive or inconclusive.

SMILES | Shiga inhibitor | Pf growth 96h | Cycloheximide cs | Pf growth 48h | Sm TGR block | NS1 function inh
Cc1ccc2nc(NC(=O)C3CC(=O)N(Cc4ccco4)C3)sc2c1 (centres undefined) | 25.4 | 31.8% | 19.1* | ? | -0.2% | /
COc1cc(OC)cc(C(=O)NC(=S)Nc2ccc(N3CCCC3)cc2)c1 | -9.4 | 5.7% | 1.6 | ? | 89.1µM* | 13.3%
O=C(O)c1ccc2cccnc2n1 | 43.9 | 0.0% | 7.8 | -6.0% | 31.6µM* | /
Cc1cc(NC(=O)CCC(=O)NNC(=O)c2ccc(C(C)(C)C)cc2)no1 | 80.0* | -16.1% | 35.6* | 162.3% | -1.3% | 0.5%
CC(C)NS(=O)(=O)c1ccc(NC(=S)NC(=O)c2cccc([N+](=O)[O-])c2)cc1 | 6.5 | 13.1µM* | -2.2 | 19.4% | ? | 5.2%
Cc1cc(C)n2cc(CSc3ccccn3)nc2n1 | 13.2 | -11.5% | -2.5 | -20.0% | -0.4% | /
Cc1c(C(=O)NCc2cccc(Cl)c2)sc2nc[nH]c(=O)c12 | / | / | / | / | 5.2% | /
COc1cc(C(=O)O/N=C2\C=CC(=O)C(C)=C2)cc(OC)c1OC | 101.4* | ? | 71.1* | ? | 3.16µM* | -35.1%
COc1cccc(N2CN(C3CCCCC3)CNC2=S)c1 | -6.7 | -0.5% | 14.1 | 2.5% | 2.8% | 2.5%
Cc1ccc(C(=O)Nc2ccc3c(c2)n(C)c(=O)c(=O)n3C)cc1 | / | / | / | / | 3.4% | /
Cc1c(NC(=O)OC(C)C)sc(=S)n1C | -0.9 | 2.2% | -2.5 | 8.3% | 35.5µM* | 13.1%
CCOc1cc(/C=N/Nc2nc3ccccc3[nH]2)cc(Br)c1OCC(=O)N(C)C | -10.7 | ? | 12.6 | ? | 9.8% | -13.5%
Cc1ccc(Cl)c(OCC(=O)Nc2ccccc2N2CCCCC2)c1 | / | ? | / | 14.7µM* | -7.0% | /
COc1ccccc1CNc1ncnc2c1cnn2-c1ccc(C)cc1 | / | / | / | / | 7.2% | /
COc1ccc(C(=O)/C=C(\C)NCc2ccc3c(c2)OCO3)cc1 | 5.2 | 10.9% | 14.2 | 4.6% | -8.2% | 3.3%
O=C(O)CN1C(=O)/C(=C\c2cc(Br)ccc2OCc2ccccc2F)SC1=S | 0.5 | ? | 5.5 | 1.4% | -19.9% | 6.3%
Cc1ccc(NC(=O)c2ccccn2)c(Br)c1 | 88.7* | i | 52.2* | i | -1.0% | /
COc1ccc(CNC(=O)c2ccc(C)o2)cc1 | 19.4 | 32.9% | 12.9* | 27.0% | -4.2% | -3.6%
CC(C)(C)SCCNC(=O)CSc1ccccc1 | / | / | / | / | / | 2.8%
CC(=O)C1=NN(c2ccccc2)C(c2cccs2)N1c1ccc(N(C)C)cc1 (centres undefined) | 15.3 | 2.08µM* | 14.8 | / | 0.0% | -3.7%
O=C(NCCc1ccccc1)c1ccccc1NC(=O)C1CC=CCC1C(=O)O (centres undefined) | 69.8* | 93.9% | 61.3* | 88.2% | -0.2% | -6.2%
CC(C)c1ccc(NC(=O)C2=NNC(=O)CC2)cc1 | 97.4* | 140.0% | 37.7* | 100.3% | 0.0% | -2.1%
O=C(C1CC1)N1CCC(c2nc(-c3ccc(S(=O)(=O)NCC4CCCO4)cc3)no2)CC1 (centres undefined) | -5.5 | -17.6% | -1.3 | 9.28µM* | -6.0% | -4.7%
COc1cccc(-c2nc(N3CCCC3)c3ccccc3n2)c1O | -2.9 | 18.2% | 0.6 | 0.0% | -3.6% | -3.6%
CCc1nn(CC(=O)Nc2cc(C)ccc2C)c(=N)s1 | -2.6 | 11.9% | 13.2 | 8.1% | 16.3% | /
SMILES | Shiga inhibitor | Pf growth 96h | Cycloheximide cs | Pf growth 48h | Sm TGR block | NS1 function inh
Cc1[nH]c2ccc(OC(F)(F)F)cc2c1CCNCc1cccc([N+](=O)[O-])c1 | -4.0 | 156.0% | -2.3 | 1.47µM* | -12.9% | 4.1%
O=C(Nc1ccc(-c2cnco2)cc1)c1ccccc1 | 93.0* | 150.8% | 46.9* | 94.1% | -1.8% | -6.1%
NC(=S)Nc1ccc(Cl)cc1Cl | -6.2 | 73.0% | -0.3 | 39.3% | -25.0% | -0.4%
CCn1cc2c(n1)-c1c(oc(C(=O)Nc3cccc(C(F)(F)F)c3)c1C)CC2 | / | / | / | / | 5.6% | /
CCn1nccc1C(=O)Nc1ccc(Cl)cc1Cl | 40.4* | -8.3%[5.75 µM] | 22.6* | 38.3% | -0.6% | ?
COc1ccc(NC(=O)c2cc3ccc4c5ccccc5[nH]c4c3cc2O)cc1 | 2.7 | 5.86µM* | -3.1 | ? | -0.1% | 1.4%
CCN(CC)C1CC(=O)N(c2cccc(Cl)c2)C1=O (centres undefined) | / | -8.1% | -4.0 | 53.3% | 3.98µM* | -126.3%
Cc1cc(C)c2nc(NC(=O)C3CC(=O)N(Cc4ccco4)C3)sc2c1 (centres undefined) | -0.7 | -10.3% | 8.5 | 18.8% | -25.5% | /
O=C(NCc1ccccn1)c1coc(=O)c(Br)c1 | 9.6 | -2.2% | 1.4 | -0.4% | -1.6% | 15.4%
CC(C)CNc1nc(Oc2ccc(OCC(N)=O)nn2)nc(N2CCOCC2)n1 | / | / | / | / | 0.1% | /
CCCOC(=O)c1ccc(Oc2cn[nH]c2-c2ccc(OC)cc2O)cc1 | -4.3 | ? | -4.4 | 10.4µM* | 7.2% | -83.8%
O=C(c1cc(-c2ccc(F)cc2)no1)N1CCN(Cc2ccc3c(c2)OCO3)CC1 | 9.8 | ? | -1.8 | ? | -0.4% | -8.8%
Cc1cc(C(=O)C(=O)O)c(C)n1-c1ccc(Cl)c(Cl)c1 | -17.1 | -26.4% | 0.7 | -6.3% | 6.6% | -0.7%
CCOc1ncccc1C(=O)Oc1ccc2c(c1)OCO2 | 32.8 | 0.5%[5.75 µM] | 8.9 | ? | -16.9% | -52.1%
O=C(NC(=S)Nc1ccc2[nH]ncc2c1)c1ccccc1 | 88.4* | / | 35.1* | 73.9% | -10.7% | -68.4%
Cc1ccc(C(=O)Nc2ccc3c(c2)OCCO3)cc1 | 47.3* | 0.0% | 14.5 | 202.8% | 8.5% | -46.9%
CCN1CCN(c2ccc(S(=O)(=O)N3CCOCC3)cc2NC(=O)c2ccc(Cl)cc2Cl)CC1 | / | ? | / | 13.1µM* | -0.2% | /
CCCCn1c(N)c(N(CC(C)C)C(=O)c2cccc(OCc3ccccc3)c2)c(=O)[nH]c1=O | / | ? | / | ? | 0.0% | /
Cc1nc2nc(SCc3ccccc3)nn2c(C)c1C | / | 41.7% | / | 10.6% | 5.0% | /
Cc1ncc([N+](=O)[O-])n1CCOC(=O)NC(NCc1cccnc1)C(Cl)(Cl)Cl (centres undefined) | -8.4 | ? | -5.5 | ? | 4.5% | 7.1%
O=C(CN1CCN(S(=O)(=O)c2cccs2)CC1)N1CCCCC1 | / | 6.1% | / | 8.7% | ? | /
COc1c(Cl)cnn(-c2ccccc2)c1=O | -6.3 | 0.0% | 0.8 | -4.8% | -7.6% | -4.0%
O=C(c1cccc([N+](=O)[O-])c1)c1ccc2c(c1)C(=O)N(c1c[nH]c(=O)[nH]c1=O)C2=O | -12.1 | 33.6%[5.75 µM] | 7.0 | -22.0% | -8.1% | /
O=[N+]([O-])c1ccc(O)c(/C=N/Nc2ccccc2Cl)c1 | 68.8* | -19.6% | 39.6* | 97.4% | -20.5% | /
COC(=O)C1Cc2c([nH]c3ccccc23)C(C(C)C)N1 (centres undefined) | -5.6 | 1.31µM* | -3.3 | -17.2% | ? | -0.3%
C=C1CC2C(CCC3(C)C2CCC3(O)C(C)=O)C2(C)CCC(=O)C=C12 (centres undefined) | -14.8 | 335.7% | -2.9 | ? | -17.1% | -1.3%
COc1cc(OC)c(N(C)S(=O)(=O)c2cccc(C(=O)Nc3nnc(C4CC4)s3)c2)cc1Cl | -6.0 | ? | -5.5 | 13.1µM* | 0.5% | -4.2%

From PubChem
